Assay [1] can be described thus: NCI Yeast Anticancer Drug Screen. Data for the rad50 strain (AID 155).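 Further: 0% = growth of vehicle-only cultures of the same strain.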 Particulars: S. cerevisiae rad50 strain growth inhibition; at 50.0 µM; stronger effect = higher value. A digest of the protocol: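 Readout: growth inhibition relative to vehicle-treated cultures. Compound exposure was carried out in a genetically defined yeast strain deficient in DNA damage repair.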
A short description of assay [2]: NCI Yeast Anticancer Drug Screen. Data for the mec2-1 strain (AID 157). Particulars: S. cerevisiae mec2-1 strain, at 50.0 µM, stronger effect = higher value. In short, it runs like this: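 Growth inhibition is read against vehicle-treated controls after compound exposure of the mec2-1 yeast strain, which is defective in DNA damage repair or cell cycle control.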
Assay [3] is described as follows: NCI Yeast Anticancer Drug Screen. Data for the sgs1 mgt1 strain (AID 161).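 Further: 0% = growth of cultures given vehicle only.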 The note with it: S. cerevisiae sgs1 mgt1 strain, at 50.0 µM, stronger effect = higher value. A digest of the protocol:
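Compounds are added to genetically altered yeast, and growth is compared with cultures given vehicle alone to give percent inhibition.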

Assay [4] is described as follows: NCI Yeast Anticancer Drug Screen. Data for the cln2 rad14 strain (AID 165).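 Further: 0% = growth equal to vehicle treated cultures.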 The note with it: S. cerevisiae cln2 rad14 strain, at 50.0 µM, stronger effect = higher value. In short, it runs like this:
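Growth inhibition, relative to vehicle-treated controls, is the read-out. The test organism is a yeast strain with defined genetic alterations, cln2 rad14.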

Assay [5] can be described thus: NCI Yeast Anticancer Drug Screen. Data for the bub3 strain (AID 167). The note with it: S. cerevisiae bub3 mutant strain, at 50.0 µM, stronger effect = higher value. A digest of the protocol: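 Readout: yeast growth inhibition, expressed relative to vehicle-only wells. The test organism is a mutant strain from a panel with lesions in DNA repair or checkpoint genes.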
Assay [6] can be described thus: NCI Yeast Anticancer Drug Screen. Data for the mlh1 rad18 strain (AID 175). Particulars: S. cerevisiae mlh1 rad18 strain growth inhibition; at 50.0 µM; stronger effect = higher value. A digest of the protocol: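 Cells of a genetically altered yeast strain, deficient in DNA damage repair, were treated with compound. Their growth was then compared with that of vehicle-treated cultures to give inhibition.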

Molecules are shown by their SMILES. About 79,000 compounds went through this panel and 15% of them were active in at least one assay; those are over-represented in the sample as a whole. Values without a mark were called inactive. Activity calls are given as the source filed them. No stated cut-off is given here; in the data, active means growth inhibition above about 70%; inactive means the rest.

As for `Nc1cc2c(cc1[N+](=O)[O-])-c1cccc(F)c1C2`, the growth inhibition in assay [1] was 63.6%; in assay [2], 7.65%; in assay [3], 0.65%; in assay [4], 10.8%; in assay [5], -9.15%; in assay [6], 33%.
For `CC12CCC/C(=N\NC(N)=S)C1C(=O)NC(=O)C2` (stereo not given), the growth inhibition in assay [1] is -6.8%; in assay [2] it was 2.65%; in assay [3] it was -2.6%; in assay [4] it was 33%; in assay [5], 12.4%; in assay [6] it was 7.15%.
For `COc1cccc(-c2nc(SCC(N)=O)[nH]c(=O)c2C#N)c1`, the growth inhibition in assay [1] was 6.25%; in assay [2], 1.8%; in assay [3] it was 13.5%; in assay [4], 12%; in assay [5] it was 17.5%; in assay [6], 14.2%.
On to `O=C(O)c1cccc(/C=N/O)c1O`, for which the growth inhibition in assay [1] was -16.9%; in assay [2] it was -3.25%; in assay [3], -6.45%; in assay [4], -10.5%; in assay [5], 7.75%; in assay [6] it was 8.55%.
`CC(=O)Nc1cc(Cl)ccc1SC1OC(COC(C)=O)C(OC(C)=O)C(OC(C)=O)C1OC(C)=O` (stereo not given): the growth inhibition is -10.6% in assay [1]; -7.15% in assay [2]; 17.9% in assay [3]; -44.2% in assay [4]; 4.6% in assay [5]; -2.8% in assay [6].
As for `CC1(C)OCC(C2OC3OC(C)(C)OC3C2O)O1` (stereo not given), the growth inhibition is 4% in assay [1]; 15.2% in assay [2]; 10.5% in assay [3]; -15.8% in assay [4]; 11.7% in assay [5]; 7.9% in assay [6].
For `O=c1[nH]c2ccccc2c(=O)n2cccc12`, the growth inhibition in assay [1] was 10.4%; in assay [2], 23.6%; in assay [3], 7.8%; in assay [4], -7.5%; in assay [5], -5.75%; in assay [6] it was 1.9%.
In the case of `C=C1c2ccccc2C=NN1c1ccccc1`, the growth inhibition is 19.4% in assay [1]; 4.35% in assay [2]; 13.2% in assay [3]; 4.25% in assay [4]; -8.75% in assay [5]; 1% in assay [6].
Turning to `Cc1ccc(S(=O)(=O)Oc2ccc(-c3ccc([N+](=O)[O-])cc3)cc2)cc1`, the growth inhibition was 1.5% in assay [1]; 19.2% in assay [2]; 15.4% in assay [3]; -6.9% in assay [4]; -1.8% in assay [5]; 7.05% in assay [6].
As to `CN(c1ccccc1)c1nc(=[N+](C)C)ss1`, the growth inhibition is 35.4% in assay [1]; 26.5% in assay [2]; 17% in assay [3]; 24.1% in assay [4]; 4.3% in assay [5]; 31.8% in assay [6].
For `C/C(=N/Nc1ccc([N+](=O)[O-])cc1[N+](=O)[O-])C1CC2CCC1C2` (stereo not given), the growth inhibition in assay [1] is -17.4%; in assay [2] it was 2.05%; in assay [3], 2.1%; in assay [4], -4.3%; in assay [5], 3%; in assay [6], -16.6%.
Take `OCCCCC(c1ccc(O)cc1)c1ccc(O)cc1`: the growth inhibition in assay [1] is 17%; in assay [2], -52.3%; in assay [3], 8.8%; in assay [4], 25.1%; in assay [5], -18.9%; in assay [6] it was -14.7%.
As to `CC(=O)NC1C(OCc2ccccc2)OC(CO)C(O)C1OCC(=O)N1CCCC1C(=O)NC(CCC(=O)NCCCCCNc1c2ccccc2nc2cccc([N+](=O)[O-])c12)C(N)=O` (stereo not given), the growth inhibition in assay [1] is 42.9%; in assay [2], 57.6%; in assay [3], 47.6%; in assay [4] it was 78.2% (active); in assay [5], 0.55%; in assay [6], 72.5% (active).
For `O=C(O)c1cc(-c2ccc(-c3ccccc3)cc2)nc2cc3ccccc3cc12`, the growth inhibition in assay [1] is -15.7%; in assay [2], -3.9%; in assay [3], -2.15%; in assay [4], -20.6%; in assay [5] it was -54.9%; in assay [6], 22%.
Regarding `CC(C)CC1NC(=S)N(c2ccccc2)C1=O` (stereo not given), the growth inhibition in assay [1] is -11%; in assay [2] it was -18.4%; in assay [3] it was -13.7%; in assay [4] it was -10.1%; in assay [5] it was -8.05%; in assay [6], -24.7%.
Consider `Cc1ccc(C2=C(c3ccccc3)C(O)(c3ccccc3)C(c3ccccc3)=C2c2ccc(C)cc2)cc1`, for which the growth inhibition in assay [1] was -1.6%; in assay [2], -20.1%; in assay [3], -31.5%; in assay [4], 15.8%; in assay [5] it was 14.1%; in assay [6], -12.7%.
For `CSCCC(NC(=O)c1cnc2ccccc2c1)C(N)=O` (stereo not given), the growth inhibition in assay [1] is -0.25%; in assay [2] it was -4.85%; in assay [3], 2.6%; in assay [4] it was -33.6%; in assay [5], -21.8%; in assay [6], 14.8%.
As to `CN(C)N=Nc1c(F)cccc1F`, the growth inhibition in assay [1] was -5.85%; in assay [2] it was -13.8%; in assay [3] it was -28.6%; in assay [4], 20.4%; in assay [5], 8.9%; in assay [6] it was 0.65%.
Consider `CCOC(CN=CC1CCC=CO1)OCC` (stereo not given), for which the growth inhibition in assay [1] is 10.9%; in assay [2], -5.35%; in assay [3], 2.85%; in assay [4] it was -1.55%; in assay [5], -1.5%; in assay [6], 6.65%.
For `CN(C)C(=S)c1cccc2ccccc12`, the growth inhibition in assay [1] is 5.1%; in assay [2], -10.5%; in assay [3], -1.95%; in assay [4] it was -31.4%; in assay [5], -27.2%; in assay [6], -8.45%.

For the origin of these results see PubChem BioAssay (NCI).
